From PubChem BioAssay (NCATS)
Where “and” joins values, the source holds several entries; their conditions need not be identical. Equal values may be shown once. Records with an inconclusive call do not appear. Calls of active or inactive are those of the source. The call rests on the fitted dose curve; in most records, active means well fitted activation curve with a large enough effect; inconclusive means small, poorly fitted or top-dose-only effect; inactive means no such curve, though single readings can be large or run the other way.
Potency means the concentration at half of the fitted maximal effect.

Each compound was assayed against Cellular tumor antigen p53 (Homo sapiens) (UniProt P04637) (assay: Primary qHTS for small molecule compounds that upregulate eGFP-tagged delta133p53alpha (in N-terminal) cells. (AID 2060322; further: nearly all actives have a fitted effect of over 75% in size;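 on activation: cells pre-induced with doxycycline then dosed without doxycycline; series mostly up to about 56 µM; 0% = DMSO vehicle and 100% = reference activator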)). Settings: NCI-H358 eGFP-delta133p53alpha fluorescence, 24 h; activation: active compounds read high.
Cellular tumor antigen p53 (Homo sapiens), sequence (P04637 whole entry, looked up): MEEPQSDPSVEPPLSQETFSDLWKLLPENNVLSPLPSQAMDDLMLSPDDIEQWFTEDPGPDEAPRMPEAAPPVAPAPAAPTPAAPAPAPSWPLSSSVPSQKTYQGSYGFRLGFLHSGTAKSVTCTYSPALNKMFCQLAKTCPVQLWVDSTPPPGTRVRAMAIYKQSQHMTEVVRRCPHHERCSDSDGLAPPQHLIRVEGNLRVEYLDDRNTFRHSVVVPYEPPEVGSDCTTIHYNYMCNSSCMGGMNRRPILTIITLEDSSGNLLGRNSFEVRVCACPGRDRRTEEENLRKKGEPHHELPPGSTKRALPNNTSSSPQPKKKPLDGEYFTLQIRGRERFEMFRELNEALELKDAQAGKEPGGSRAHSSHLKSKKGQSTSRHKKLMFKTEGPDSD
Procedure, shortened: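 NCI-H358 cells pre-induced 24 h with 10 ng/ml doxycycline for eGFP-delta133p53alpha, plated dox-free and exposed 24 h at 37C to titrated compounds. Fixed, Hoechst-stained; gated GFP peak intensity by laser scanning cytometry, normalized to DMSO (0%) and 57.5 uM 5-azacytidine (100%).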
For `CC(C)(C)OC(=O)CN(Cc1ccc(Cl)cc1)Cc1ccc([N+](=O)[O-])s1`, the activation was -41.8% (inactive).
In the case of `Nc1ncnc2c1ncn2[C@@H]1O[C@H](CO)[C@@H](O)[C@@H]1O`, the activation is reported as 23.2% (inactive).
For `COc1cccc([C@@H](C)NCCCc2ccccc2Cl)c1`, the activation was -21.4% (inactive).
`COc1cc2c(cc1Cc1cccc(Cl)c1F)c(=O)c(C(=O)O)cn2[C@H](CO)C(C)C` was tested, and the activation was -15% (inactive).
For `C[C@@H]1C[C@H]2[C@@H]3CCC4=CC(=O)C=C[C@]4(C)[C@@]3(Cl)[C@@H](O)C[C@]2(C)[C@@]1(OC(=O)c1ccco1)C(=O)CCl`, the activation was 19.9% (inactive).
With `O=c1cc(-c2ccccc2)oc2cc(O)c(O)c(O)c12` the activation was -1.25% (inactive).
In the case of `O=C(O)c1cn(C2CC2)c2cc(N3CCNCC3)c(F)cc2c1=O`, the activation is reported as 6.67% (inactive).
In the case of `O=[N+]([O-])c1cncn1CCN1CCOCC1`, the activation is reported as -23.4% (inactive).
With `O=C1CCc2ccc(OCCCCN3CCN(c4cccc(Cl)c4Cl)CC3)cc2N1` the activation was -4.19% (inactive).
In the case of `CC(C)(C)c1cnc(CSc2cnc(NC(=O)C3CCNCC3)s2)o1`, the Potency is reported as 0.968 µM (active).
In the case of `COc1ccc(C=Cc2cc(OC)c(OC)c(OC)c2)cc1NC(=O)[C@H](N)CO`, the activation is reported as 7.98% (inactive).
With `CNC(=O)c1cc(COc2nnc(Nc3ccc(Cl)cc3)c3ccoc23)ccn1` the activation was -2.64% (inactive).
With `O=c1c(-n2ccnn2)c[nH]n1-c1cc(N2CCOCC2)ncn1` the activation was 44.9% (inactive).
`CCOC(=O)N1c2ccc(C(F)(F)F)cc2[C@@H](N(Cc2cc(C(F)(F)F)cc(C(F)(F)F)c2)C(=O)OC)C[C@H]1CC` was tested, and the activation was -8.39% (inactive).
`C[C@]12CCC(=O)C=C1[C@@H]1C[C@@H]1[C@H]1[C@@H]3[C@@H]4C[C@@H]4[C@@]4(CCC(=O)O4)[C@@]3(C)CC[C@@H]12` was tested, and the activation was -15.3% (inactive).
With `C[C@]1(c2nc3c(C(N)=O)cccc3[nH]2)CCCN1` the activation was 53.7% (inactive).
`O=C(Cc1cccc(OC(F)(F)F)c1)Nc1ccc(CCCCc2nnc(NC(=O)Cc3ccccn3)s2)nn1` was tested, and the activation was 7.71% (inactive).
`CN1C(=O)C[C@H](C(=O)N[C@@H](Cc2cnc[nH]2)C(=O)N2CCC[C@@H]2C(N)=O)NC1=O` was tested, and the activation was 8.59% (inactive).
In the case of `O=c1c(O)c(-c2ccc(O)c(O)c2)oc2cc(O)ccc12`, the activation is reported as -6.9% (inactive).
With `CN1CCC(=C2c3ccccc3CCc3sccc32)CC1` the activation was -15.1% (inactive) and 66.1% (inactive).
In the case of `COC(=O)C1=C(C)NC(C)=C(C(=O)OCCN2CCN(C(c3ccccc3)c3ccccc3)CC2)C1c1cccc([N+](=O)[O-])c1` (stereo not drawn), the activation is reported as -17.6% (inactive).
In the case of `O=C1NC(=O)C(c2c[nH]c3ccccc23)=C1c1c[nH]c2ccccc12`, the Potency is reported as 27.3 µM (active).
For `CCOc1ccccc1N=Nc1c(C)[nH]n(-c2nc(-c3ccccc3)cs2)c1=O`, the activation was 25.3% (inactive).
`CCn1c(-c2nonc2N)nc2cnc(Oc3cccc(NC(=O)c4ccc(OCCN5CCOCC5)cc4)c3)cc21` was tested, and the activation was -20.5% (inactive).
In the case of `Cn1c(Nc2ccc(C(F)(F)F)cc2)nc2cc(Oc3ccnc(-c4ncc(C(F)(F)F)[nH]4)c3)ccc21`, the activation is reported as 0.151% (inactive).
With `Nc1nc(=O)n([C@H]2C[C@H](O)[C@@H](CO)O2)cc1F` the activation was -4.59% (inactive).
For `CC(C)c1ccccc1Cc1cc(C(=O)Nc2ccc(S(=O)(=O)c3ccccc3C(C)(C)C)cc2)c(O)c(O)c1O`, the activation was -33% (inactive).
`O=C1c2cccc(O)c2C(=O)c2c(O)cc(CO)cc21` was tested, and the activation was -5.26% (inactive).
In the case of `OC[C@H](Cc1ccccc1)Nc1nc(Oc2ccc3c(c2)CCC3)nc2c1ncn2Cc1ccc(-c2ccccc2)cc1`, the activation is reported as -44.8% (inactive).
In the case of `CC[C@@]1([C@@H]2O[C@@H]([C@H]3O[C@@](O)(CO)[C@H](C)C[C@H]3C)C[C@H]2C)CC[C@H]([C@]2(C)CC[C@]3(C[C@H](O)[C@@H](C)[C@@H]([C@@H](C)[C@@H](OC)[C@H](C)C(=O)O)O3)O2)O1`, the activation is reported as 7.91% (inactive).
For `O=C(O)Cc1cccc(OCCCN(Cc2cccc(C(F)(F)F)c2Cl)CC(c2ccccc2)c2ccccc2)c1`, the activation was 4.75% (inactive).
For `C[C@H](NC(=O)[C@@H](O)c1cc(F)cc(F)c1)C(=O)N[C@@H]1C(=O)N(C)c2ccccc2-c2ccccc21`, the activation was 10.4% (inactive).
`CCc1nc(N)nc(N)c1-c1ccc(Cl)cc1` was tested, and the activation was -15.9% (inactive) and -12.3% (inactive).
